This note sets out measurements from PubChem BioAssay (NCI).

Molecules are shown by their SMILES. The panel holds about 83,000 compounds, 20% with a hit somewhere; the sample as a whole holds those more often.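 The endpoint reported here, percent growth, reads 100 for growth as untreated, 0 for no net growth and -100 for all cells dead.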 Values without a mark were called inactive. Active and inactive are the calls of the source. The calls were made as follows: active = growth percent below 10; inactive = the rest.

Among the test systems are RPMI-8226 leukemia; OVCAR-8 ovarian; OVCAR-5 ovarian; OVCAR-4 ovarian; SK-OV-3 ovarian; IGROV1 ovarian; OVCAR-3 ovarian; HS 578T breast; NCI/ADR-RES ovarian; T-47D breast; BT-549 breast; MDA-MB-435 melanoma; SW-620 colon; MCF7 breast; HCT-116 colon; HCC-2998 colon; KM12 colon.
Common to all, as to experiment: NCI-60 one-dose screen, 48 h (100 = growth as untreated, 0 = no growth, -100 = all killed)
Common to all, as to details: 10 µM unless noted

On to `COc1cc(OC)c(/C=C/c2ccc3ccccc3[n+]2C)c(OC)c1`, for which the growth is -20.9% (active) with RPMI-8226 leukemia; 9.25% (active) in the assay with OVCAR-8 ovarian; 22.3% in the assay with OVCAR-5 ovarian; 28.8% in the assay on OVCAR-4 ovarian; 27.1% in the assay on SK-OV-3 ovarian; 14.8% in the assay with IGROV1 ovarian. The growth was 1.43% (active) with OVCAR-3 ovarian; 34.4% in the assay on HS 578T breast; 97.4% in the assay on NCI/ADR-RES ovarian; 9.72% (active) with T-47D breast; -0.0814% (active) with BT-549 breast; -30.6% (active) with MDA-MB-435 melanoma. For the same molecule, the growth in the assay with SW-620 colon is 13.5%; with MCF7 breast it was 3.94% (active); in the assay with HCT-116 colon, 2.2% (active); in the assay with HCC-2998 colon it was 13.4%; in the assay on KM12 colon, -49.2% (active).
Take `CN1CCN(Cc2ccc(NC(=O)c3cncc(C#Cc4c(N)ncc5ccc(F)cc45)c3)cc2C(F)(F)F)CC1`: the growth in the assay on RPMI-8226 leukemia is 5.38% (active); with OVCAR-8 ovarian, 53.8%; in the assay on OVCAR-5 ovarian it was -84.6% (active); in the assay with OVCAR-4 ovarian, 36.1%; in the assay on SK-OV-3 ovarian, 60%; in the assay on IGROV1 ovarian, 11%. Moreover, the growth is 63.2% in the assay with OVCAR-3 ovarian; -8.53% (active) in the assay on HS 578T breast; 48.2% with NCI/ADR-RES ovarian; 36.7% with BT-549 breast; -80.1% (active) in the assay on MDA-MB-435 melanoma; -43.2% (active) in the assay on SW-620 colon. Also, the growth was 6.26% (active) in the assay on MCF7 breast, 4.69% (active) in the assay on HCT-116 colon, 42.2% in the assay on HCC-2998 colon and -24.9% (active) in the assay with KM12 colon.
Turning to `CC(C)OCC1CO1` (centres undefined), the growth in the assay with RPMI-8226 leukemia is 113%; in the assay with OVCAR-8 ovarian it was 113%; with OVCAR-5 ovarian it was 101%; in the assay with OVCAR-4 ovarian, 115%; with SK-OV-3 ovarian, 106%; in the assay with IGROV1 ovarian, 110%. Besides, the growth in the assay on OVCAR-3 ovarian was 107%; in the assay with HS 578T breast it was 104%; with NCI/ADR-RES ovarian it was 109%; in the assay with T-47D breast, 104%; in the assay with BT-549 breast, 106%; in the assay on MDA-MB-435 melanoma, 102%. Besides, the growth with SW-620 colon was 96.4%; in the assay with MCF7 breast, 99.6%; in the assay with HCT-116 colon, 100%; in the assay with HCC-2998 colon, 120%; in the assay on KM12 colon it was 98.3%.
In the case of `CC[C@H](Nc1ncnc2nc[nH]c12)c1nc2cccc(NCc3ccc(C(=O)NO)nc3)c2c(=O)n1-c1ccccc1`, the growth in the assay on RPMI-8226 leukemia is 6.61% (active); in the assay with OVCAR-8 ovarian it was 36.9%; in the assay on OVCAR-5 ovarian, 84.9%; with OVCAR-4 ovarian it was 70.4%; in the assay on SK-OV-3 ovarian it was 80.8%; in the assay on IGROV1 ovarian, 30.9%. Moreover, the growth in the assay with OVCAR-3 ovarian was 41.5%; with HS 578T breast, 13.8%; in the assay with NCI/ADR-RES ovarian it was 106%; in the assay on T-47D breast, 6.8% (active); with BT-549 breast, 13.3%; with MDA-MB-435 melanoma, 25.4%. In addition, the growth with SW-620 colon is 47.2%; with MCF7 breast it was 13.3%; with HCT-116 colon it was 9.03% (active); in the assay on HCC-2998 colon, 67.6%; with KM12 colon, 60.9%.
With `Cc1nc2ccccc2c(=O)n1-c1cccc(OCc2cn(-c3cccc(O)c3)nn2)c1`, the growth with RPMI-8226 leukemia was 71.5%; in the assay with OVCAR-8 ovarian, 88.6%; in the assay on OVCAR-5 ovarian it was 111%; in the assay with OVCAR-4 ovarian it was 89.6%; in the assay with SK-OV-3 ovarian, 103%; in the assay on IGROV1 ovarian, 99.2%. The growth in the assay on OVCAR-3 ovarian was 91.5%; with HS 578T breast, 87.4%; in the assay with NCI/ADR-RES ovarian, 98%; in the assay with T-47D breast, 68.4%; in the assay with BT-549 breast, 99.8%; with MDA-MB-435 melanoma, 108%. Besides, the growth was 94.3% in the assay with MCF7 breast, 95.2% with HCT-116 colon, 103% in the assay with HCC-2998 colon and 95.2% in the assay on KM12 colon.
On to `COc1ccc(Nc2c3ccccc3nc3ccccc23)cc1`, for which the growth with RPMI-8226 leukemia was 28.1%; in the assay on OVCAR-8 ovarian, 14.7%; with OVCAR-5 ovarian it was 36.4%; in the assay on OVCAR-4 ovarian, 41.5%; with SK-OV-3 ovarian it was 36.1%; in the assay with IGROV1 ovarian, 22.1%. Moreover, the growth in the assay with OVCAR-3 ovarian was 28.3%; with HS 578T breast, 59.5%; in the assay on NCI/ADR-RES ovarian, 28.1%; with T-47D breast, 30.6%; in the assay on BT-549 breast, 42.2%; in the assay on MDA-MB-435 melanoma it was 31.3%. In addition, the growth with SW-620 colon was 24.2%; in the assay on MCF7 breast, 11.5%; in the assay on HCT-116 colon it was 13%; with HCC-2998 colon, 46%; with KM12 colon, 37.6%.
`COc1ccc(-c2nc(Nc3nc4ccccc4[nH]3)nc(N)c2C#N)cc1`: the growth is 94% with RPMI-8226 leukemia; 103% with OVCAR-8 ovarian; 104% in the assay with OVCAR-5 ovarian; 102% in the assay with OVCAR-4 ovarian; 102% in the assay with SK-OV-3 ovarian; 59.1% with IGROV1 ovarian. Moreover, the growth in the assay on OVCAR-3 ovarian was 111%; with HS 578T breast, 129%; with NCI/ADR-RES ovarian, 103%; in the assay on T-47D breast, 97.1%; in the assay with BT-549 breast, 86.4%; with MDA-MB-435 melanoma, 117%. Besides, the growth was 108% with SW-620 colon, 90.2% in the assay on MCF7 breast, 93.8% with HCT-116 colon and 108% with KM12 colon.
With `C/C=C(/C)C(=O)OC1C=C(CO)C(=O)C(OC(=O)C2(C)OC2C)C1C(C)C` (centres undefined), the growth is -37.4% (active) with RPMI-8226 leukemia; 4.08% (active) in the assay with OVCAR-8 ovarian; -40% (active) in the assay with OVCAR-5 ovarian; 13.6% in the assay on OVCAR-4 ovarian; 44.3% in the assay with SK-OV-3 ovarian; -31.2% (active) in the assay with IGROV1 ovarian. Also, the growth is -46.9% (active) with OVCAR-3 ovarian; 30.9% with HS 578T breast; 6.41% (active) in the assay with NCI/ADR-RES ovarian; -7.25% (active) in the assay on BT-549 breast; -31.8% (active) with MDA-MB-435 melanoma; -26.8% (active) with SW-620 colon. Besides, the growth in the assay with MCF7 breast is 8.26% (active); in the assay on HCT-116 colon, -58.9% (active); in the assay with HCC-2998 colon, -87.6% (active); in the assay on KM12 colon, -56.3% (active).
Consider `CCOC(=O)C(C)C(C)(O)c1ccccc1` (centres undefined), for which the growth is 89.9% in the assay with RPMI-8226 leukemia; 107% in the assay on OVCAR-8 ovarian; 104% with OVCAR-5 ovarian; 89.6% with OVCAR-4 ovarian; 102% in the assay on SK-OV-3 ovarian; 101% in the assay on IGROV1 ovarian. In addition, the growth is 107% in the assay on OVCAR-3 ovarian; 98.4% in the assay with HS 578T breast; 99.5% in the assay on NCI/ADR-RES ovarian; 97.3% with T-47D breast; 105% with BT-549 breast; 102% in the assay on MDA-MB-435 melanoma. The growth in the assay on SW-620 colon was 114%; in the assay on MCF7 breast, 93.6%; in the assay with HCT-116 colon, 97.1%; with HCC-2998 colon, 84.4%; in the assay on KM12 colon it was 97.7%.
